# Reference: paper PMC4336329 (PLoS ONE, 2015)
# In all, about 310,000 compounds went through this assay and about 14,000 (4.5%) showed an effect of 50% or more. The effect is printed as a negative number. Many of the other results were omitted from the sample, so strong results are more common in it than they were.
# Target: human ether-à-go-go-related gene (hERG) potassium channel (human, UniProt Q12809)
# Assay: primary screen, population patch clamp on CHO cells stably expressing hERG; higher = less effect of the substance
# 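Also: peak tail current of the secondary pulse compared with the same well before compound.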
# Sequence of human ether-à-go-go-related gene (hERG) potassium channel (Q12809 whole entry, looked up): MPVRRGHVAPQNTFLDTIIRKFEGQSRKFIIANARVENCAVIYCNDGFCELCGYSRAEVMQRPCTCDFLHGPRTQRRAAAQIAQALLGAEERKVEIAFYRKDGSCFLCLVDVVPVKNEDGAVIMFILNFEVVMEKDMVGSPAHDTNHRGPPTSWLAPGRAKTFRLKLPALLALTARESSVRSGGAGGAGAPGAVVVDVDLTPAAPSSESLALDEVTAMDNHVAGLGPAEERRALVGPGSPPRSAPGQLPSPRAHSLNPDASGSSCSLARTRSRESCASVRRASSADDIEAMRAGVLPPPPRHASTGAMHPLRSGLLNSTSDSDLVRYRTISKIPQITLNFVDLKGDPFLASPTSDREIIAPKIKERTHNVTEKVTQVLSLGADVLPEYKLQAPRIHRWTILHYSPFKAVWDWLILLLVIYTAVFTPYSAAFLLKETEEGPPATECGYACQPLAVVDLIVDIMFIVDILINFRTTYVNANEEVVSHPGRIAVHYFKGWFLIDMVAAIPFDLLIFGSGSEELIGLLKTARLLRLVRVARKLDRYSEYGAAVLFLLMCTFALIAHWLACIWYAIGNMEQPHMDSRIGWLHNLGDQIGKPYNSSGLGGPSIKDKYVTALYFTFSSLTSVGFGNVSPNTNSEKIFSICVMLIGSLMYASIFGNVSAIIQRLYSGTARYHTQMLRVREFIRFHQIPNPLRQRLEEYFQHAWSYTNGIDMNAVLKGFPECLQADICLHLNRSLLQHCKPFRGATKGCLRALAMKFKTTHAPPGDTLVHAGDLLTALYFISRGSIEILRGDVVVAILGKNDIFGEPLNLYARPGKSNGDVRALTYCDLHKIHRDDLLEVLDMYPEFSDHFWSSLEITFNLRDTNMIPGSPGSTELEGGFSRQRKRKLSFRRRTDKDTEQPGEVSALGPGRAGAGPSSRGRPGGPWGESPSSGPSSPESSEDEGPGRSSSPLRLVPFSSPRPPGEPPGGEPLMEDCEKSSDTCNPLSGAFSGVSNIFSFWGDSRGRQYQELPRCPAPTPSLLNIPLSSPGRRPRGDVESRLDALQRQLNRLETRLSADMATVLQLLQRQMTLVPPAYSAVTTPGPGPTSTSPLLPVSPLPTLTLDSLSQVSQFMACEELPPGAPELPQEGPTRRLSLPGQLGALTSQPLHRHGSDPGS
row,SMILES,"hERG current change (%, negative = inhibition) at 10uM"
1,CCN1CCN(CCCNC(=O)c2csc3c2CCCCC3)CC1,-7.21%
2,Cn1ncc2c(Nc3cccc([N+](=O)[O-])c3)ncnc21,7.09%
3,COc1ccc(CN2CCC(c3nc4ccc(Cl)cc4[nH]3)CC2)cc1,-76.3%
4,COc1cccc(NC(=O)[C@H](Cc2ccccc2)NC(=O)[C@@H]2Cc3ccccc3CN2)c1,-2.99%
5,CCN1CCN(CC(=O)Nc2cc(F)ccc2C)CC1,-46.2%
6,N/C(=N\OC(=O)c1cccnc1)c1ccc(Cl)cc1Cl,12.7%
7,O=[N+]([O-])c1ccc(Nc2nc(NCCO)nc(N3CCCC3)n2)cc1,-58.3%
8,COc1ccc(-c2nc(N)n[nH]2)cc1OC,18.9%
9,O=C(CN1CCN(Cc2ccccc2)CC1)N=Nc1c(O)[nH]c2ccccc12,-65%
10,CCOC(=O)c1cc(-c2cccs2)nc2c1c(C)nn2-c1ccccn1,17.2%
11,CCN(CC)CCNc1nc(-n2nc(C)cc2C)nc2sc3c(c12)CC(C)(C)OC3,-55.4%
12,CC(=O)c1ccc(N(C(=O)Cc2c[nH]c3ccccc23)C(C(=O)NC2CCCCC2)c2cccs2)cc1 (stereo not shown),7.81%
13,C=CCC(=O)N1CCCC(CO)(Cc2ccc(F)cc2F)C1 (stereo not shown),0.892%
14,Cc1cccc(OC(=O)Cn2c(C(F)(F)F)nc3ccccc32)c1,17.6%
15,Cc1onc(-c2ccccc2Cl)c1C(=O)Oc1cc(N)n(S(=O)(=O)c2ccc(F)cc2)n1,-3.48%
16,O=C(c1cccc(F)c1)N1CCC2(CC1)NCCc1[nH]cnc12,6.92%

row,SMILES,"hERG current change (%, negative = inhibition) at 10uM"
1,CN1CCN(CCCC(=O)c2ccc(C3CCCC3)cc2)CC1.Cl.O,-50%
2,C=CCOc1cccc(C2C(C(=O)c3ccc(C)o3)=C(O)C(=O)N2c2nccs2)c1 (stereo not shown),7.99%
3,CCOC(=O)c1c(C)n(C)c2c(C)cc(O)c(OC(=O)CC)c12,7.65%
4,CCCCN(C(=O)Nc1ccc(Cl)cc1)C1CCN(C(C)=O)CC1,-46%
5,COC(=O)c1ccc2c(=O)[nH]c(CCl)nc2c1,10.7%
6,O=c1[nH]c2cc3c(cc2cc1C(c1nnnn1Cc1ccccc1)N1CCN2CCCC2C1)OCCO3 (stereo not shown),-0.778%
7,Cc1ccccc1C(=O)Nc1ccc2nc3n(c(=O)c2c1)CCC3,-9.1%
8,CCOC(=O)c1cc(S(=O)(=O)NCCc2ccccc2)cn1C,2.98%
9,Br.Cc1ccc(Cn2c(=N)n(CC(=O)c3ccc([N+](=O)[O-])cc3)c3ccccc32)cc1,-4.3%
10,COc1ccc(-c2c(C#N)c(C)nc3c2C(=O)c2ccccc2-3)cc1,-3.8%
11,Cc1cccc(N(Cc2ccccc2)C(=O)c2ccc(F)c(S(=O)(=O)N3CCOCC3)c2)c1,-50.5%
12,COc1ccc(S(=O)(=O)N2CCC(C(=O)NCCC3=CCCCC3)CC2)cc1OC,-23.5%
13,CCOC(=O)N1CCN(CC(=O)Nc2cc(OCC)ccc2OCC)CC1.Cl,-68.1%
14,COCCn1c(SCC(=O)Nc2nnc(C)s2)nnc1-c1ccncc1,-0.996%
15,COc1ccc2c(COC(=O)CC3Sc4ccccc4NC3=O)cc(=O)oc2c1 (stereo not shown),-44.1%
